In the library only some 7.4% were active in any assay of this set; here they are far more common.
FLuc counter: inhibits or activates purified firefly luciferase, miR-21 counter-screen | P08659 | purified FLuc, Km substrates, luminescence inhibition | Potency, µM (titrated, usually from 57.5 µM), for inactives: at the top dose activity change, negative = inhibition, hits mostly inhibitors | actives 6.9% (n = 360,000) | AID 588342;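 also: plate controls were vehicle for no effect and reference inhibitor for full effect; nearly all actives have a fitted effect of over 55% in size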
Target sequence (P08659 whole entry, looked up): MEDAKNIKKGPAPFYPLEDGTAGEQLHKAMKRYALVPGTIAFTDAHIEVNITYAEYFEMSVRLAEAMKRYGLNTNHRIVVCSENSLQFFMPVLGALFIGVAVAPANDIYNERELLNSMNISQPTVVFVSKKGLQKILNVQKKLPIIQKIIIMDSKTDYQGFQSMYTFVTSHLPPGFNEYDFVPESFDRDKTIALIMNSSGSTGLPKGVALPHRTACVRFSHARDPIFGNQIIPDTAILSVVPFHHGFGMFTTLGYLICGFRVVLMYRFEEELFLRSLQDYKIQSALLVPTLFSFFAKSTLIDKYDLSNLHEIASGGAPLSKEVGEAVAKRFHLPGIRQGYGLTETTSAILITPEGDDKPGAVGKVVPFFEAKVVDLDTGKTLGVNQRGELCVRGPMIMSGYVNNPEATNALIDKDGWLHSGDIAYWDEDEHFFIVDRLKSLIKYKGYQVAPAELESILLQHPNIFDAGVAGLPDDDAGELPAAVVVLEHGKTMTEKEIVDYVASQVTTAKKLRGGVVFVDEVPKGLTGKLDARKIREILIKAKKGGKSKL
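Purified P. pyralis luciferase, 10 nM final, with Km-level 10 uM D-luciferin and 10 uM ATP in 50 mM Tris acetate pH 7.5, 10 mM Mg acetate, 0.01% Tween-20, 0.05% BSA; 6-point qHTS titration about 60 µM downward; luminescence read.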
NPC1 prom act: activators of NPC1 promoter; Huh7 NPC1 promoter luciferase reporter, 24 h; Potency, µM (highest dose often 9.22 µM), without a hit: at the highest dose activation, most hits filed as activators; actives 2.4% (n = 320,000); AID 485313; also: % of control where 0% means no effect; nearly all actives have a fitted effect of over 60% in size
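In 1536-well qHTS, Huh7 cells harboring an NPC1 promoter–luciferase construct received compound for 24 h; activation was quantified by luminescence following luciferase reagent addition.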
Rab9 promoter act: Rab9 promoter activation; Huh7 Rab9 promoter-luciferase reporter, luminescence, 24 h; actives 2.8% (n = 320,000); Potency, µM (highest dose often 9.22 µM), for inactives: at the highest dose activation, negative = inhibition, most hits filed as activators; also: % of control where 0% means no effect; nearly all actives have a fitted effect of over 60% in size
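Huh7 cells stably carrying Rab9 promoter–luciferase reporter, plated 1500 cells/well, compound added after 2 h and incubated 24 h at 37 °C; luciferase luminescence then read after 10 min with detection reagent.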
SMN2 splice enh: SMN2 splice variant enhancement. Potency, µM (series often up to 46.1 µM), without a hit: top-dose activity change, positive = activation, actives largely listed as activators. actives 2.8% (n = 210,000). HEK293 SMN2-luciferase splicing reporter, luminescence, 30-36 h. AID 1458; also: % of control where 0% means no effect; nearly all actives have a fitted effect of over 55% in size
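qHTS luciferase splicing reporter: luminescence rises when SMN2 exon 7 is included in transfected HEK293 cells. Compound exposure lasted 30-36 h at 37C, with 4.5 mM final sodium butyrate as control, followed by a ONE-Glo read.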
ELG1 genotoxic: inducers of genotoxicity in HEK293T ELG1-luciferase cells | Potency, µM (highest dose often 46 µM), inactives show top-dose activity change, positive = activation, actives largely listed as activators | actives 1.3% (n = 330,000) | HEK293T ELG1-luciferase reporter, luminescence, 16 h; also: % of control where 0% means no effect; nearly all actives have a fitted effect of over 60% in size
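HEK293T cells expressing luciferase-tagged ELG1 were treated with compound or DMSO for 16 hr at 37°C. Luciferase activity was then read after 30 min with ONE-Glo at room temperature; rising signal flags genetic stress.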
Numbers without * were called inactive; [ ] = dose if it differs, or a comment. Calls follow the shape of the dose curve; as a rule, active = well fitted curve in the direction sought with a large enough effect; inconclusive = small, poorly fitted or top-dose-only effect, or another doubt; inactive = no such curve, though single readings can be large; an effect the other way counts as inactive or inconclusive. Potency is read from the fitted curve at half-maximal effect.

How did C(=C\c1nc(-c2ccccc2)no1)/c1ccccc1 do in these assays?
FLuc counter: 1.35µM*; NPC1 prom act: 1.58µM*; Rab9 promoter act: 0.562µM*; SMN2 splice enh: 10µM*; ELG1 genotoxic: inconclusive

How did O=C(N/N=C/c1cccc([N+](=O)[O-])c1)c1ccc2c(c1)OCCO2 do in these assays?
FLuc counter: 1.35µM*; NPC1 prom act: 3.55µM*; Rab9 promoter act: 2.24µM*; SMN2 splice enh: 22.4µM*; ELG1 genotoxic: inconclusive

Results for Cc1csc2ncc(C(=O)Nc3ccon3)c(=O)n12 ?
FLuc counter: -8.0%; NPC1 prom act: 12.6%; Rab9 promoter act: 12.3%; SMN2 splice enh: -3.5%; ELG1 genotoxic: 5.1%

What do the screens show for `COc1cc(N)c(Cl)cc1C(=O)OCC(=O)N1CCc2ccccc21`?
FLuc counter: 1.7%; NPC1 prom act: 1.9%; Rab9 promoter act: -5.2%; ELG1 genotoxic: 1.1%

How did Cc1ccc(NC(=O)c2noc3c2CCCCC3)cc1C do in these assays?
FLuc counter: 1.07µM*; NPC1 prom act: 0.398µM*; Rab9 promoter act: 0.631µM*; SMN2 splice enh: 7.94µM*; ELG1 genotoxic: inconclusive

Results for O=C1S/C(=C\c2ccc(N3CCOCC3)o2)C(=O)N1c1ccccc1 ?
FLuc counter: inconclusive; NPC1 prom act: inconclusive; Rab9 promoter act: inconclusive; SMN2 splice enh: 17.5%; ELG1 genotoxic: inconclusive

What do the screens show for `CCOC(=S)SCC(=O)O`?
SMN2 splice enh: -19.8%[9.22 µM]

How did Cc1ccc(C(=O)NC2CCC(C)CC2)s1 (stereo not drawn) do in these assays?
FLuc counter: inconclusive; NPC1 prom act: 0.891µM*; Rab9 promoter act: 0.398µM*; ELG1 genotoxic: inconclusive

Results for COC(=O)c1ccc(NC(=O)CC2C(=O)N(c3ccc(F)cc3)C(=O)N2Cc2ccc(OC)cc2)cc1 (stereo not drawn) ?
FLuc counter: 4.7%

Results for CCCCCCCc1cc2c(cn1)C(=O)C(C)(OC(C)=O)C(O)=C2Cl (stereo not drawn) ?
SMN2 splice enh: 6.0%

What do the screens show for `Oc1ccc(/C=N/Nc2ncnc3c2ncn3Cc2ccccc2)cc1O`?
FLuc counter: 9.53µM*; NPC1 prom act: -6.3%; Rab9 promoter act: 2.3%; SMN2 splice enh: -1.6%; ELG1 genotoxic: inconclusive

How did COc1ccc(CCNC(=O)c2cc3c(C)nccc3[nH]c2=O)cc1OC do in these assays?
FLuc counter: -1.0%; NPC1 prom act: -6.4%; Rab9 promoter act: 0.8%; ELG1 genotoxic: -12.2%

Results for Cn1ccnc1SCC(=O)Nc1cccc(C(F)(F)F)c1 ?
FLuc counter: 2.2%[2.3 µM]; NPC1 prom act: 11.8%; Rab9 promoter act: 14.5%; SMN2 splice enh: -7.7%; ELG1 genotoxic: 9.2%

What do the screens show for `CCC1SC(=Nc2cccc(C)c2)NC1=O` (stereo not drawn)?
FLuc counter: -9.1%; NPC1 prom act: 0.1%; Rab9 promoter act: 0.4%; ELG1 genotoxic: 3.0%

What do the screens show for `c1ccc2cc(OCc3nc4ccccc4[nH]3)ccc2c1`?
FLuc counter: 1.9µM*; NPC1 prom act: 2.24µM*; Rab9 promoter act: 2µM*; SMN2 splice enh: 2.82µM*; ELG1 genotoxic: inconclusive

What do the screens show for `O=[N+]([O-])c1ccccc1NC(=S)N/N=C/c1ccc(O)c(O)c1`?
FLuc counter: 19µM*; NPC1 prom act: inconclusive; Rab9 promoter act: inconclusive; ELG1 genotoxic: 3.66µM*

Results for Cc1cccc(C(=O)Nc2cccc(C(=O)Nc3cc(C)ccn3)c2)c1 ?
FLuc counter: 26.9µM*; NPC1 prom act: 10.4%; Rab9 promoter act: 20.2%; ELG1 genotoxic: -6.3%

How did CCOc1cc(/C=N/Nc2cccc(C(=O)O)c2)ccc1OC(=O)c1ccccc1 do in these assays?
FLuc counter: 16.9µM*; NPC1 prom act: 0.0891µM*; Rab9 promoter act: 0.1µM*; SMN2 splice enh: 1µM*; ELG1 genotoxic: inconclusive

How did CC(C)(C)c1ccc(C(=O)Nc2cnccn2)cc1 do in these assays?
FLuc counter: 1.35µM*; NPC1 prom act: 1.78µM*; Rab9 promoter act: 0.562µM*; SMN2 splice enh: 28.2µM*; ELG1 genotoxic: 0.651µM*

Results for C[C@@](N)(C(=O)O)[C@@H]1C[C@@H]1C(=O)O ?
SMN2 splice enh: -9.8%

How did NS(=O)(=O)c1ccc(NC(=O)c2ccc3c(c2)CCCC3)cc1 do in these assays?
FLuc counter: 3.3%; NPC1 prom act: 21.7%; Rab9 promoter act: 25.6%; ELG1 genotoxic: 2.3%[9.26 µM]

What do the screens show for `CCn1ccc(C(=O)NC2=NCCS2)n1`?
FLuc counter: -15.6%; NPC1 prom act: -1.5%; Rab9 promoter act: 15.3%; SMN2 splice enh: 44.2%; ELG1 genotoxic: 5.5%

How did CN1CCN(c2ccc(-c3ccnn3C(=O)Nc3ccccc3)cc2)CC1 do in these assays?
FLuc counter: 16.9µM*; NPC1 prom act: inconclusive; Rab9 promoter act: 3.55µM*; SMN2 splice enh: 10µM*; ELG1 genotoxic: inconclusive

How did O=C(CSc1nc2ccccc2c(=O)n1-c1ccccc1Cl)Nc1cccc(S(=O)(=O)N2CCOCC2)c1 do in these assays?
FLuc counter: 3.7%; NPC1 prom act: 7.0%; Rab9 promoter act: 0.6%; SMN2 splice enh: 25.9%; ELG1 genotoxic: 4.1%

Results for O=C(CSc1nc2ccccc2s1)Nc1ccc2c(c1)oc1ccccc12 ?
FLuc counter: -2.4%; NPC1 prom act: 17.0%; Rab9 promoter act: 23.6%; SMN2 splice enh: 11.2µM*; ELG1 genotoxic: 8.3%

Results for C=C(c1ccccc1O)n1ccnc1 ?
FLuc counter: 0.2%; NPC1 prom act: -0.8%; Rab9 promoter act: -2.9%; ELG1 genotoxic: -0.6%

Results for COc1ccc2nc(NC(=O)c3ccccc3F)sc2c1 ?
FLuc counter: 0.338µM*; NPC1 prom act: 0.447µM*; Rab9 promoter act: 0.316µM*; ELG1 genotoxic: inconclusive

What do the screens show for `O=C(NCCc1csc(-c2cccnc2)n1)c1cccc(Cl)c1`?
FLuc counter: inconclusive; NPC1 prom act: -3.2%; Rab9 promoter act: -4.1%; ELG1 genotoxic: -5.3%

How did COCCNC(=O)Cn1nc(N2CCN(c3ccccc3OC)CC2)ccc1=O do in these assays?
FLuc counter: -0.8%

What do the screens show for `Cc1ccsc1C(=O)OCC(=O)N1CCc2ccccc2C1`?
FLuc counter: 8.49µM*; NPC1 prom act: 2.82µM*; Rab9 promoter act: 0.794µM*; SMN2 splice enh: 25.1µM*; ELG1 genotoxic: inconclusive

How did C/C(=N\Nc1cccc2cccnc12)c1ccc[nH]1 do in these assays?
FLuc counter: 1.07µM*; NPC1 prom act: inconclusive; Rab9 promoter act: 1.41µM*; SMN2 splice enh: 11.2µM*; ELG1 genotoxic: 3.6%

What do the screens show for `CCn1c(C)nc2cc(C(=O)NNC(=O)Nc3ccc(Cl)cc3)ccc21`?
FLuc counter: -3.0%; NPC1 prom act: inconclusive; Rab9 promoter act: 1.41µM*; SMN2 splice enh: 3.3%; ELG1 genotoxic: -2.9%

What do the screens show for `CC(=O)N(C1=C(Cl)C(=O)c2ccccc2C1=O)C1CCCCC1`?
FLuc counter: inconclusive; NPC1 prom act: -31.7%; Rab9 promoter act: -46.9%; ELG1 genotoxic: 1.5%

Screens from PubChem.
